High-throughput results as filed in PubChem BioAssay.
CYP2C9 inh: human CYP2C9 inhibition; inhibition, % at 5 µM; hit rate 20% among 96,000; AID 777; CYP2C9 Supersomes, luciferin-H conversion, luminescence;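 active = blocking of liver enzyme CYP2C9 beyond about 50% at 5 µM, limit read from the data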
Target sequence (P11712 whole entry, looked up): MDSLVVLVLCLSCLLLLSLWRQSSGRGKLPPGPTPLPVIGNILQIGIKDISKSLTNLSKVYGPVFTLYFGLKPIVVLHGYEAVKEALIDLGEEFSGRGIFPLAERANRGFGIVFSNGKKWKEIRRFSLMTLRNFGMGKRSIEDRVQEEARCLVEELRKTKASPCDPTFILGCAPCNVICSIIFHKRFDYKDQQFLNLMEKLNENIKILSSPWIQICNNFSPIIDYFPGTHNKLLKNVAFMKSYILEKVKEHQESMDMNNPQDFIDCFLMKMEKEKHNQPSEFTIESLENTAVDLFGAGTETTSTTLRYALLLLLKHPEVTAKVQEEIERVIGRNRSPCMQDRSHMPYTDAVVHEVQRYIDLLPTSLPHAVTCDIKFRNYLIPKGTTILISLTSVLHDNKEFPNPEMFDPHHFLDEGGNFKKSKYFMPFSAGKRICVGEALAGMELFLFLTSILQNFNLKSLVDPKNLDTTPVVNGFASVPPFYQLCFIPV
CYP2C9 activ: CYP2C9 (human) activation; recombinant CYP2C9, luciferin-H conversion, luminescence; stronger effect = higher value; factor 1 = untreated enzyme, 0 = blocked; P11712; hit rate 1.4% among 96,000; activation factor at 5 µM; AID 1024;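 active = activation factor of 2 or more for CYP2C9 at a 5 µM dose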;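 note: 0 = sulfaphenazole-blocked wells and 1 = vehicle-only wells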
PLAP activator: activators of human placental alkaline phosphatase. purified PLAP enzyme, luminescent substrate read-out; stronger effect = higher value. activation fold at 20 µM. hit rate 1.2% among 96,000. P05187. AID 696; in the data active = activation fold above about 2
CYP2C19 activ: cytochrome P450 2C19 (human) activation; recombinant CYP2C19, luciferin-H EGE luminescence; stronger effect = higher value; 0 = fully inhibited enzyme, 1 = untreated enzyme; activation factor at 5 µM; 96,000 tested, under 10 active; AID 1025;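 active = activation factor of at least 2 at 5 µM in the primary screen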;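 note: 0 = wells with 2.5 mM tranylcypromine and 1 = vehicle-only wells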
CYP2C19 inh: inhibitors of human CYP2C19; P33261; CYP2C19 Supersomes, luciferin-H EGE luminescence, 30 min; inhibition, % at 5 µM; hit rate 21% among 96,000; AID 778;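 active = CYP2C19 inhibition above a set limit at 5 µM in the primary screen, cut at about 50% in these data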;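 note: plate controls were negative control wells for no effect and 2.5 mM tranylcypromine positive control for full effect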
* = called active by the depositor; · = no result given. A selection: hits, their analogues and other compounds. The true share with any hit is near 31%.

SMILES	CYP2C9 inh	CYP2C9 activ	PLAP activator	CYP2C19 activ	CYP2C19 inh
O=C(COc1cccc2ccccc12)Nc1nc2ccccc2[nH]1	-59	1.6	1.5	0.9	12
Cc1ccc(Cl)cc1NC(=O)COC(=O)C12CC3CC(CC(C3)C1)C2	22	0.8	0.9	1	2
Cc1ccccc1Cc1c(C)nc2ncnn2c1C	21	0.8	0.9	0.7	32
O=C(CN(C(=O)CNS(=O)(=O)c1ccccc1)c1ccc2c(c1)OCCO2)NCc1ccco1	24	0.8	1	0.7	31
CCOC(=O)C1=C(C)NC(=O)NC1c1cn(-c2ccccc2)nc1-c1cccs1 (stereo not drawn)	80*	0.2	1.7	0.4	56*
CN(C)CCNCc1ccccc1OC1CCCC1	-17	1.2	1	1.2	-17
Cc1ccc(Cn2ccc(NC(=O)c3cc4nc5c(c(C(F)(F)F)n4n3)CCc3ccccc3-5)n2)cc1	71*	0.3	0.9	0.7	27
O=C(c1ccc(Cl)cc1)N1CCC(O)(CSc2ccc(Cl)cc2Cl)CC1	22	0.8	1.6	1	0
Nc1cc(C(=O)OCC(=O)NCC2CCCO2)ccc1Cl (stereo not drawn)	22	0.8	1	0.4	56*
COCc1cc(C)nc(SCC(=O)NCc2ccco2)c1C#N	17	0.8	0.8	0.6	38
Cc1cc(C)n2c(SCc3ccccc3Cl)nnc2n1	-178	2.8*	0.8	0.6	37
O=C(Oc1ccc2c(=O)c(Cl)coc2c1)c1ccncc1	77*	0.2	1	0.3	75*
CN(C)c1ccc(CN2CCCCC2)cc1	-3	1	0.9	0.7	31
COc1ccc(/C(O)=C2/C(=O)C(=O)N(CCCN(C)C)C2c2ccccc2)cc1Cl (stereo not drawn)	1	1	1.3	1.1	-12
C=CCn1c(CCNC(=O)c2cccs2)nnc1SCC(=O)c1ccc(Br)cc1	72*	0.3	1.1	0.5	51*
O=C(COC(=O)c1cc(-c2ccc(Cl)s2)nc2ccccc12)NCc1ccco1	17	0.8	1.4	1.2	-15
N#CCCN(Cc1cccnc1)C(=O)c1ccc(S(=O)(=O)N2CCOCC2)cc1	1	1	1	1	3
Cc1nn2cc(-c3ccc(-c4ccccc4)cc3)nc2s1	5	1	1.1	1	4
CC(C)CC(=O)Nc1nc2ccc(S(=O)(=O)N3CCOCC3)cc2s1	15	0.9	1	1.1	-15
Nc1nonc1-n1nncc1-c1ccccc1	4	1	1.1	0.8	16
Cc1cc(C(=O)NNC(=S)NCC2CCCO2)cs1 (stereo not drawn)	-21	1.2	2.2*	0.5	52*
CCC(=O)N1CCc2cc(Br)cc(S(=O)(=O)NCC3CCCN3CC)c21 (stereo not drawn)	-5	1	1.4	1	-4
CCOc1ccc(-c2nc(C#N)c(NCC3CCCO3)o2)cc1 (stereo not drawn)	7	0.9	1	1	-2
Cc1ccccc1CSc1nnc(-c2cccs2)n1Cc1ccco1	39	0.6	1.1	0.4	62*
Fc1ccc(Cn2c(SCc3ccc(F)c(C(F)(F)F)c3)nnc2C(F)(F)F)cc1	56*	0.4	0.8	0.4	64*
SMILES	CYP2C9 inh	CYP2C9 activ	PLAP activator	CYP2C19 activ	CYP2C19 inh
Cc1ccc(O)c(NC(=O)c2cc3nc4c(c(C(F)(F)F)n3n2)CCc2ccccc2-4)c1	3	1	1	1.1	-7
CCOc1ccc(-c2nnc3ccc(SCc4ccc(C(=O)OC)o4)nn23)cc1	85*	0.1	1.4	0.4	65*
COc1cc(CCC(=O)N2CCN(c3ccc(N4CCOCC4)nn3)CC2)cc(OC)c1OC	-6	1.1	1.5	1	-3
CC(C)Oc1cccc(C(=O)NC(=S)Nc2cccc(C(F)(F)F)c2)c1	-71	1.7	1.1	1	-4
Cc1cc(C)cc(C(=O)O/N=C(\N)c2ccc(Br)cc2)c1	-247	3.5*	1.1	1.1	-13
Cc1[nH]c2c(ccc3ccccc32)c1C1C(CCN)C1(C)C (stereo not drawn)	31	0.7	1.6	0.9	13
CCc1nc(SCC(=O)NCCc2ccc(OC)c(OC)c2)c2c(=O)n(C)c(=O)n(C)c2n1	-3	1	1.1	1	-3
CC12CC3CC(C)(C1)CC(C(=O)NC(=S)N1CCOCC1)(C3)C2	-4	1	1	0.9	5
CCCn1nc(Oc2nc(NCC)nc(NCC)n2)ccc1=O	-9	1.1	1.2	1.1	-7
COc1c(C)cc(Br)cc1C(=O)Nc1cccc(-c2nc3ncccc3o2)c1	54*	0.5	1.4	0.1	92*
CCSc1c(-c2ccccc2)nc2c(C)cccc2c1C(=O)O	78*	0.2	1.4	1	-1
CCn1c2ccccc2c2nnc(SCC(=O)NCCOC)nc21	-4	1	0.8	0.4	55*
COc1ccc(S(=O)(=O)N2CCC(C(=O)NC3CC3)CC2)cc1Cl	-34	1.3	1.2	0.2	78*
CC1(C)Oc2ccc3ccc(=O)oc3c2/C(=C/NCCN/C=C2\C(=O)C(C)(C)Oc3ccc4ccc(=O)oc4c32)C1=O	1	1	1.2	0.8	20
COc1cccc(C2C(C(N)=O)=C(C)Nc3nc(-c4ccccc4Cl)nn32)c1 (stereo not drawn)	34	0.7	1.1	0.4	60*
CCOC(=O)C1=C(C)NC(=O)NC1c1ccc(Cl)cc1Cl (stereo not drawn)	13	0.9	0.9	0.3	68*
O=C(C1CCN(S(=O)(=O)c2cccc3nsnc23)CC1)N1CCCc2ccccc21	4	1	1.2	0.9	11
CCCc1cc2c(cc1NC(=O)c1ccccc1C)OCO2	28	0.7	1.1	0	95*
O=C(c1ccc(F)cc1)c1cc2ccccc2o1	11	0.9	1	0.5	46
Cc1nc(SCC(C)C)[nH]c(=O)c1Cc1ccccc1	-7	1.1	0.9	0.4	59*
CC1(C)CC(=O)C2=C(C1)OC(N)=C(C#N)C2c1ccccc1 (stereo not drawn)	36	0.6	1	0.3	73*
C=CCOC(=O)C1=C(C)NC(=O)NC1c1ccc(OC(=O)c2ccco2)c(OC)c1 (stereo not drawn)	34	0.7	0.9	0.5	49
Cc1cc2ncn(S(=O)(=O)N(C)C)c2cc1C	14	0.9	0.9	0.9	14
O=C(NC1CCCCC1)C(c1ccc2ncccc2c1)N(Cc1ccco1)C(=O)c1ccc2c(c1)OCCO2 (stereo not drawn)	70*	0.3	1.3	0.3	70*
Cc1cc(C(=O)COC(=O)c2csc3c2CCCC3)c(C)n1C	-37	1.4	0.8	1.1	-8
Cc1cc([N+](=O)[O-])nn1CC(=O)NNC(=S)Nc1ccc(Cl)cc1	25	0.7	1.3	0.9	8
